# Activity calls are given as the source filed them. How the source made its calls: active means hit-call score of the fitted dose curve at least 0.9, where 1 is the maximum; inactive means score below 0.9.
# What was measured:
# Conditions in all cases: mRNA level, 48 h; actives raise or lower the signal
# CYP4A11 (gene 1579) = test: LTEA_HepaRG_CYP4A11: Life Technologies and Expression Analysis (LTEA) Assay for CYP4A11 using HepaRG (AID 2283486)
# Outline: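 Readout is CYP4A11 transcript level by qRT-PCR, normalized to three housekeeping genes and fitted bidirectionally against 0.5% DMSO. Human HepaRG cells were treated 48 h, in duplicate, with an 8-point half-log series topping at 100 uM.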
# [1] = read-out: Cytochrome P450 3A4 (Homo sapiens) (UniProt P08684); test: LTEA_HepaRG_CYP3A4: Life Technologies and Expression Analysis (LTEA) Assay for CYP3A4 using HepaRG (AID 2283487)
# Outline: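 HepaRG, 48 h exposure, 8-pt CRC from 100 uM (half-log), 0.5% DMSO, duplicates; serum-free induction medium. Readout: CYP3A4 mRNA, qRT-PCR, ACTB/GAPDH/POLR2A normalization. Bidirectional fit vs DMSO.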
# [2] = read-out: DNA damage-inducible transcript 3 (DDIT3), DDIT3 (gene 1649); test: LTEA_HepaRG_DDIT3: Life Technologies and Expression Analysis (LTEA) Assay for DNA damage-inducible transcript 3 (DDIT3) using HepaRG (AID 2283488)
# Outline: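 qRT-PCR readout (Fluidigm TaqMan), housekeeping-normalized to ACTB, GAPDH, POLR2A. HepaRG cells, 48 h exposure, 8-point half-log series from 100 uM in 0.5% DMSO, duplicates. Gain or loss of signal fitted against DMSO baseline.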
# [3] = read-out: Pro-epidermal growth factor (Homo sapiens) (UniProt P01133); test: LTEA_HepaRG_EGF: Life Technologies and Expression Analysis (LTEA) Assay for Epidermal growth factor (EGF) using HepaRG (AID 2283489)
# Outline: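 EGF transcript measured by Fluidigm TaqMan qRT-PCR with three housekeeping genes for normalization, 48 h after dosing HepaRG cultures in duplicate (top 100 uM, half-log steps, 0.5% DMSO vehicle). Gain or loss relative to DMSO fitted.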
# [4] = read-out: Early growth response protein 1 (EGR1) transcription factor, EGR1 (gene 1958); test: LTEA_HepaRG_EGR1: Life Technologies and Expression Analysis (LTEA) Assay for Early growth response protein 1 (EGR1) transcription factor using HepaRG (AID 2283490)
# Outline: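 EGR1 transcript levels quantified by qRT-PCR (Fluidigm arrays) against three housekeeping genes after 48 h chemical exposure of HepaRG cells. Eight-point half-log series topping at 100 uM, 0.5% DMSO vehicle, analyzed for gain or loss.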
# [5] = read-out: Ezrin (EZR), EZR (gene 7430); test: LTEA_HepaRG_EZR: Life Technologies and Expression Analysis (LTEA) Assay for Ezrin (EZR) using HepaRG (AID 2283491)
# Outline: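 Read-out is EZR transcript level by qRT-PCR, normalized to three housekeeping genes and fitted bidirectionally against the DMSO control. Human HepaRG cells received test chemicals for 48 h at eight half-log concentrations up to 100 uM in 0.5% DMSO.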
# [6] = read-out: Cytochrome P450 3A7 (Homo sapiens) (UniProt P24462); test: LTEA_HepaRG_CYP3A7: Life Technologies and Expression Analysis (LTEA) Assay for CYP3A7 using HepaRG (AID 2283492)
# Outline: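 CYP3A7 transcript measured by qRT-PCR (ACTB, GAPDH, POLR2A normalization) after 48 h chemical exposure of HepaRG cells in duplicate. Eight half-log concentrations, maximum 100 uM, 0.5% DMSO vehicle; bidirectional curve fitting against DMSO baseline.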
# CYP3A5 (gene 1577) = test: LTEA_HepaRG_CYP3A5: Life Technologies and Expression Analysis (LTEA) Assay for CYP3A5 using HepaRG (AID 2283493)
# Outline: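 qRT-PCR read-out: CYP3A5 transcript in HepaRG lysates, housekeeping-normalized (ACTB/GAPDH/POLR2A), fitted bidirectionally against 0.5% DMSO baseline. Exposure 48 h, eight half-log concentrations up to 100 uM, duplicates.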
# [7] = read-out: Fatty Acid-Binding Protein 1 (FABP1), FABP1 (gene 2168); test: LTEA_HepaRG_FABP1: Life Technologies and Expression Analysis (LTEA) Assay for Fatty Acid-Binding Protein 1 (FABP1) using HepaRG (AID 2283494)
# Outline: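 FABP1 expression by TaqMan qRT-PCR, normalised to three housekeeping genes, in HepaRG cells after 48 h chemical treatment. Eight-point half-log series topping at 100 uM in 0.5% DMSO, duplicates; gain or loss fitted relative to vehicle.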
# [8] = read-out: Cytochrome P450 4A22 (Homo sapiens) (UniProt Q5TCH4); test: LTEA_HepaRG_CYP4A22: Life Technologies and Expression Analysis (LTEA) Assay for Cytochrome P450 4A22 (CYP4A22) using HepaRG (AID 2283495)
# Outline: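 Gene expression measured by qRT-PCR against three housekeeping genes (ACTB, GAPDH, POLR2A), with gain or loss fitted relative to 0.5% DMSO vehicle. HepaRG cultures received 48 h chemical treatment, top concentration 100 uM, half-log steps, duplicate wells.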
# [9] = read-out: Cytochrome P450 7A1 (Homo sapiens) (UniProt P22680); test: LTEA_HepaRG_CYP7A1: Life Technologies and Expression Analysis (LTEA) Assay for Cytochrome P450 7A1 (CYP7A1) using HepaRG (AID 2283496)
# Outline: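 Using 0.5% DMSO as vehicle and baseline, chemicals were tested in duplicate over an 8-point range from 100 uM on HepaRG cells for 48 h; qRT-PCR signals were normalised to ACTB, GAPDH and POLR2A.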
# [10] = read-out: Glutathione S-Transferase (GSTA2), GSTA2 (gene 2939); test: LTEA_HepaRG_GSTA2: Life Technologies and Expression Analysis (LTEA) Assay for Glutathione S-Transferase (GSTA2) using HepaRG (AID 2283497)
# Outline: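 GSTA2 transcript levels came from Fluidigm TaqMan qRT-PCR normalized to three housekeeping genes, fitted in both directions against DMSO. HepaRG cultures received chemicals for 48 h in serum-free induction medium (0.5% DMSO), 8 half-log concentrations up to 100 uM, duplicate.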
# [11] = read-out: Glutamate-cysteine ligase catalytic (GCLC), GCLC (gene 2729); test: LTEA_HepaRG_GCLC: Life Technologies and Expression Analysis (LTEA) Assay for Glutamate-cysteine ligase catalytic (GCLC) using HepaRG (AID 2283498)
# Outline: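 Expression by TaqMan qRT-PCR, normalized to three housekeeping genes (ACTB, GAPDH, POLR2A), with up- or down-regulation fitted against DMSO. HepaRG cells dosed in duplicate for 48 h with 8 half-log concentrations up to 100 uM, vehicle 0.5% DMSO.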
# [12] = read-out: growth arrest and DNA damage 45 (GADD45G), GADD45G (gene 10912); test: LTEA_HepaRG_GADD45G: Life Technologies and Expression Analysis (LTEA) Assay for growth arrest and DNA damage 45 (GADD45G) using HepaRG (AID 2283499)
# Outline: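 GADD45G transcript level by qRT-PCR (housekeeping-normalized: ACTB, GAPDH, POLR2A) after 48 h chemical treatment of a single HepaRG lot in serum-free induction medium; eight-point half-log series up to 100 uM in 0.5% DMSO, duplicates, up- or down-regulation scored.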
# [13] = read-out: Glutathione S-transferase M3 (GSTM3), GSTM3 (gene 2947); test: LTEA_HepaRG_GSTM3: Life Technologies and Expression Analysis (LTEA) Assay for Glutathione S-transferase M3 (GSTM3) using HepaRG (AID 2283501)
# Outline: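 GSTM3 transcript levels came from Fluidigm TaqMan qRT-PCR normalized to three housekeeping genes, fitted in both directions against DMSO. HepaRG cultures received chemicals for 48 h in serum-free induction medium (0.5% DMSO), 8 half-log concentrations up to 100 uM, duplicate.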
# [14] = read-out: Heat shock 70 kDa protein 1 (HSPA1A), gene 3303; test: LTEA_HepaRG_HSPA1A: Life Technologies and Expression Analysis (LTEA) Assay for Heat shock 70 kDa protein 1 (HSPA1A) using HepaRG (AID 2283502)
# Outline: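 HepaRG, 48 h exposure, 8-pt half-log CRC from 100 uM in 0.5% DMSO, duplicates. Readout: TaqMan qRT-PCR of HSPA1A mRNA, housekeeping-normalized (ACTB/GAPDH/POLR2A). Bidirectional fit vs 0.5% DMSO baseline.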
# [15] = read-out: Hypoxia-inducible factor 1-alpha (Homo sapiens) (UniProt Q16665); test: LTEA_HepaRG_HIF1A: Life Technologies and Expression Analysis (LTEA) Assay for Hypoxia-inducible factor 1 (HIF1A) Trancription factor using HepaRG (AID 2283503)
# Outline: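 Gain- or loss-of-signal HIF1A mRNA changes are fitted against a DMSO baseline. HepaRG cultures receive eight concentrations, highest 100 uM, for 48 h in serum-free induction medium with 0.5% DMSO.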
# [16] = read-out: 3-Hydroxy-3-Methylglutaryl-CoA Synthase 2 (HMGCS2), HMGCS2 (gene 3158); test: LTEA_HepaRG_HMGCS2: Life Technologies and Expression Analysis (LTEA) Assay for 3-Hydroxy-3-Methylglutaryl-CoA Synthase 2 (HMGCS2) using HepaRG (AID 2283504)
# Outline: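 Readout is HMGCS2 transcript by qRT-PCR, housekeeping-normalised (ACTB/GAPDH/POLR2A) and fitted bidirectionally against 0.5% DMSO. Differentiated HepaRG cells received chemicals 48 h, duplicate wells, eight half-log concentrations topping at 100 uM.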
# HGF (gene 3082) = test: LTEA_HepaRG_HGF: Life Technologies and Expression Analysis (LTEA) Assay for Hepatocyte Growth Facto (HGF) using HepaRG (AID 2283505)
# Outline: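 HGF transcript was quantified by TaqMan qRT-PCR against three housekeeping genes after 48 h treatment of HepaRG cells. Exposure ran in duplicate over eight half-log steps topping at 100 uM in 0.5% DMSO vehicle.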
# [17] = read-out: Glutamate-cysteine ligase regulatory (GCLM), GCLM (gene 2730); test: LTEA_HepaRG_GCLM: Life Technologies and Expression Analysis (LTEA) Assay for Glutamate-cysteine ligase regulatory (GCLM) using HepaRG (AID 2283500)
# Outline: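 HepaRG, 48 h dosing, 100 uM top, half-log x8, 0.5% DMSO vehicle. Readout: GCLM mRNA by TaqMan qRT-PCR, housekeeping-normalized (ACTB/GAPDH/POLR2A). Curves fit bidirectionally vs DMSO baseline.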
# Chain of Hypoxia-inducible factor 1-alpha (Homo sapiens) (Q16665 whole entry, looked up): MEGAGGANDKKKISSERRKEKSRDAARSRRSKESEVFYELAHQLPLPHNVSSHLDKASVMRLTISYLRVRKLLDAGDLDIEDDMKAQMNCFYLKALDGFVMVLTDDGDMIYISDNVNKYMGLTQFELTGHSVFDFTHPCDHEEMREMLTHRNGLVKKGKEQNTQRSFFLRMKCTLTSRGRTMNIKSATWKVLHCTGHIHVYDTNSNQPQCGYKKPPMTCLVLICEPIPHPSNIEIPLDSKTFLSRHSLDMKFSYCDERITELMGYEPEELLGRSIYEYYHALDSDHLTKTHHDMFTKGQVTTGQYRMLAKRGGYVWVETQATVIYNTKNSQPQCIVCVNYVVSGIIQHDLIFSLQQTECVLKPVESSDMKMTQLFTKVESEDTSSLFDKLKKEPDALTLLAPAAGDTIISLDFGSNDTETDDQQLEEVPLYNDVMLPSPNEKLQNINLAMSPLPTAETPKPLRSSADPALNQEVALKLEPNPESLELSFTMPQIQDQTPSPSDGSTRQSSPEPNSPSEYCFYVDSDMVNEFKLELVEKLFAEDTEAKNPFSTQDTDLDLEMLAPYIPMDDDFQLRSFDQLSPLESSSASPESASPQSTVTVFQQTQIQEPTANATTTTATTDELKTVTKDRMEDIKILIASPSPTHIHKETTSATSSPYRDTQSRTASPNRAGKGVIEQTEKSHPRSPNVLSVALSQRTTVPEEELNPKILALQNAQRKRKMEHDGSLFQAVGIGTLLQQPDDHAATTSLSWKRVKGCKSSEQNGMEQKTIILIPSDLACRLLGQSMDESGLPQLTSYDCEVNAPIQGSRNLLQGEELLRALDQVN
# Chain of Cytochrome P450 3A4 (Homo sapiens) (P08684 whole entry, looked up): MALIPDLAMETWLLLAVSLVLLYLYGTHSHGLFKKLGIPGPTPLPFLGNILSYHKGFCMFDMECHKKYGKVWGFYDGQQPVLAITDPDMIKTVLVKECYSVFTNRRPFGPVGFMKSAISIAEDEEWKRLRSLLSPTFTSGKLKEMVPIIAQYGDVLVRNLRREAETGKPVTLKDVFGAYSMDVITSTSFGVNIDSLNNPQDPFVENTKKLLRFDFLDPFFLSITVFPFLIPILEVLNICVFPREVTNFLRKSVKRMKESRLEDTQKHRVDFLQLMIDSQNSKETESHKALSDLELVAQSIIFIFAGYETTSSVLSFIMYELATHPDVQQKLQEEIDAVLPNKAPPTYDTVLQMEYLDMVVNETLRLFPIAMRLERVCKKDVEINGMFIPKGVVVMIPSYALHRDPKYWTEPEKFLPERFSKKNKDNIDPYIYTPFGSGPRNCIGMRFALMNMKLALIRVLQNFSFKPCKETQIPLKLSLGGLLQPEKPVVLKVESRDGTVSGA
# Chain of Cytochrome P450 3A7 (Homo sapiens) (P24462 whole entry, looked up): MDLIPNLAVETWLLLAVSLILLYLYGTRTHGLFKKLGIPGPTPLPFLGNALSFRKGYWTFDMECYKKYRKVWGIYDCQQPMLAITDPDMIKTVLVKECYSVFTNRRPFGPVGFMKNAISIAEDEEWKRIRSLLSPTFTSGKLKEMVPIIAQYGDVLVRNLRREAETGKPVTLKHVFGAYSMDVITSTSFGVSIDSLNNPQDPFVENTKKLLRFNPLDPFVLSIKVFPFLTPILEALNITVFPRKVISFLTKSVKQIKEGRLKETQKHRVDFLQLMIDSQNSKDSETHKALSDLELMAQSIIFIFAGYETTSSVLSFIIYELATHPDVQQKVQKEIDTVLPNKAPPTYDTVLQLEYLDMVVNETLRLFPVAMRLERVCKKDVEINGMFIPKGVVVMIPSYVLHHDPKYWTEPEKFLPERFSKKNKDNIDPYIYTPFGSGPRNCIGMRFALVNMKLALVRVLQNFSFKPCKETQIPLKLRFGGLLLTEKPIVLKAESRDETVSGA
smiles,measurement,setting,value
CCC(C)(CC)c1cc(NC(=O)c2c(OC)cccc2OC)on1,AC50,CYP4A11 (gene 1579),26.2 µM (active)
same,AC50,[1],0.541 µM (active)
same,AC50,[2],83.3 µM (active)
same,outcome,[3],inactive
same,outcome,[4],inactive
same,outcome,[5],inactive
same,AC50,[6],1.39 µM (active)
same,outcome,CYP3A5 (gene 1577),inactive
same,AC50,[7],4.89 µM (active)
same,AC50,[8],19.5 µM (active)
same,outcome,[9],inactive
same,outcome,[10],inactive
same,AC50,[11],63.8 µM (active)
same,AC50,[12],80.1 µM (active)
same,outcome,[13],inactive
same,outcome,[14],inactive
same,outcome,[15],inactive
same,outcome,[16],inactive
same,outcome,HGF (gene 3082),inactive
CCCCCCOC(=O)c1ccccc1C(=O)OCCCCCC,AC50,CYP4A11 (gene 1579),74.7 µM (active)
same,outcome,[1],inactive
same,outcome,[2],inactive
same,outcome,[3],inactive
same,outcome,[4],inactive
same,outcome,[5],inactive
same,outcome,CYP3A5 (gene 1577),inactive
same,outcome,[7],inactive
same,AC50,[8],83.9 µM (active)
same,outcome,[9],inactive
same,outcome,[10],inactive
same,outcome,[11],inactive
same,outcome,[12],inactive
same,outcome,[17],inactive
same,outcome,[13],inactive
same,outcome,[14],inactive
same,outcome,[15],inactive
same,outcome,[16],inactive
same,outcome,HGF (gene 3082),inactive
O=C(NC(=O)c1c(F)cccc1F)Nc1cc(Cl)c(OC(F)(F)C(F)F)c(Cl)c1,outcome,CYP4A11 (gene 1579),inactive
same,outcome,[1],inactive
same,outcome,[2],inactive
same,outcome,[3],inactive
same,outcome,[4],inactive
same,outcome,[5],inactive
same,outcome,CYP3A5 (gene 1577),inactive
same,AC50,[7],25.1 µM (active)
same,outcome,[8],inactive
same,AC50,[9],13.6 µM (active)
same,outcome,[10],inactive
same,outcome,[11],inactive
same,outcome,[12],inactive
same,outcome,[17],inactive
same,outcome,[13],inactive
same,outcome,[14],inactive
same,outcome,[15],inactive
same,AC50,[16],34.7 µM (active)
same,outcome,HGF (gene 3082),inactive
c1ccc(-c2ccccc2)cc1,outcome,CYP4A11 (gene 1579),inactive
same,outcome,[1],inactive
same,outcome,[2],inactive
same,outcome,[4],inactive
same,outcome,[5],inactive
same,outcome,CYP3A5 (gene 1577),inactive
same,outcome,[7],inactive
same,outcome,[10],inactive
same,outcome,[11],inactive
same,outcome,[12],inactive
same,outcome,[13],inactive
same,outcome,[14],inactive
same,outcome,[15],inactive
same,outcome,[16],inactive
same,outcome,HGF (gene 3082),inactive
O=S(=O)(O)C(F)(F)C(F)(F)C(F)(F)C(F)(F)C(F)(F)C(F)(F)F,AC50,CYP4A11 (gene 1579),22.8 µM (active)
same,AC50,[1],34.9 µM (active)
same,outcome,[2],inactive
same,outcome,[3],inactive
same,outcome,[4],inactive
same,outcome,[5],inactive
same,outcome,CYP3A5 (gene 1577),inactive
same,AC50,[7],9.02 µM (active)
same,AC50,[8],25.1 µM (active)
same,outcome,[9],inactive
same,outcome,[10],inactive
same,outcome,[11],inactive
same,AC50,[12],3.41 µM (active)
same,outcome,[13],inactive
same,outcome,[14],inactive
same,AC50,[15],4.59 µM (active)
same,AC50,[16],30.1 µM (active)
same,outcome,HGF (gene 3082),inactive
O=C(O)C(F)(F)C(F)(F)C(F)(F)C(F)(F)C(F)(F)C(F)(F)C(F)(F)C(F)(F)F,AC50,[1],81.7 µM (active)
same,AC50,[2],77.9 µM (active)
same,outcome,[3],inactive
same,AC50,[4],83.4 µM (active)
same,AC50,[5],77 µM (active)
same,AC50,[6],89 µM (active)
same,outcome,CYP3A5 (gene 1577),inactive
same,AC50,[7],81.1 µM (active)
same,AC50,[8],90 µM (active)
same,AC50,[9],86.7 µM (active)
same,AC50,[10],86.8 µM (active)
same,AC50,[11],75.3 µM (active)
same,AC50,[12],85.6 µM (active)
same,AC50,[17],77 µM (active)
same,outcome,[13],inactive
same,outcome,[15],inactive
same,AC50,[16],80.4 µM (active)
same,AC50,HGF (gene 3082),50 µM (active)
